PubChem BioAssay (NCI)
This is part of a sample that, as a whole, favours compounds with a hit. Of some 83,000 tested, about 20% had one in any assay.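 Note: values are percent growth. 100 is the growth of untreated cells, values between 100 and 0 indicate rising inhibition; between -100 and 0 indicates cell death.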 Unmarked numbers belong to inactive results. Calls of active or inactive are those of the source. Rule for the calls: active = growth percent below 10; inactive = the rest.

Experiments:
Experiment in all cases: NCI-60 one-dose screen, 48 h (100 = growth as untreated, 0 = no growth, -100 = all killed)
Settings in all cases: 10 µM unless noted
SR leukemia = tested on: SR leukemia
RPMI-8226 leukemia = tested on: RPMI-8226 leukemia
OVCAR-8 ovarian = tested on: OVCAR-8 ovarian
OVCAR-5 ovarian = tested on: OVCAR-5 ovarian
OVCAR-4 ovarian = tested on: OVCAR-4 ovarian
SK-OV-3 ovarian = tested on: SK-OV-3 ovarian
IGROV1 ovarian = tested on: IGROV1 ovarian
OVCAR-3 ovarian = tested on: OVCAR-3 ovarian
HS 578T breast = tested on: HS 578T breast
NCI/ADR-RES ovarian = tested on: NCI/ADR-RES ovarian

In the case of COc1ccc(-c2cc(-c3cc(OC)ccc3OC)[nH]c(=O)c2C#N)cc1, the growth (SR leukemia) is reported as 14.2%, the growth (RPMI-8226 leukemia) is reported as 88.6% and the growth (OVCAR-8 ovarian) is reported as 56.6%. For the same compound, the growth (OVCAR-5 ovarian) was 116%, the growth (OVCAR-4 ovarian) was 68.9% and the growth (SK-OV-3 ovarian) was 71.6%. The growth (IGROV1 ovarian) was 53.3%, the growth (OVCAR-3 ovarian) was 21.3% and the growth (HS 578T breast) was 43.5%. The growth (NCI/ADR-RES ovarian) was 34.2%.
CCNCCNc1cc(-c2ccc(C(=O)OC)cc2)c(C#N)c2nc3ccccc3n12 was tested, and the growth (SR leukemia) was -7.47% (active), the growth (RPMI-8226 leukemia) was 20.8% and the growth (OVCAR-8 ovarian) was 31.5%. The growth (OVCAR-5 ovarian) was 102%, the growth (OVCAR-4 ovarian) was -19.2% (active) and the growth (SK-OV-3 ovarian) was 81.7%. For the same compound, the growth (IGROV1 ovarian) was 53.5%, the growth (OVCAR-3 ovarian) was -57% (active) and the growth (HS 578T breast) was 59.3%. The growth (NCI/ADR-RES ovarian) was 57%.
In the case of CCNCCNc1cc(-c2ccc(C(F)(F)F)cc2)c(C#N)c2nc3cc(Cl)c(Cl)cc3n12, the growth (SR leukemia) is reported as -49.2% (active), the growth (RPMI-8226 leukemia) is reported as -41.6% (active) and the growth (OVCAR-8 ovarian) is reported as -64.1% (active). For the same compound, the growth (OVCAR-5 ovarian) was -92.3% (active), the growth (OVCAR-4 ovarian) was -81.9% (active) and the growth (SK-OV-3 ovarian) was 67.6%. The growth (IGROV1 ovarian) was -77.8% (active), the growth (OVCAR-3 ovarian) was -88.4% (active) and the growth (HS 578T breast) was -53.2% (active). For the same compound, the growth (NCI/ADR-RES ovarian) was -79.2% (active).
In the case of COc1c(C)cnc(CSc2nc(-c3ccc(C)cc3)cn2-c2ccc(Cl)cc2)c1C, the growth (SR leukemia) is reported as 74.8%, the growth (RPMI-8226 leukemia) is reported as 89.9% and the growth (OVCAR-8 ovarian) is reported as 98.5%. It also gave a growth (OVCAR-5 ovarian) of 97.5%, a growth (OVCAR-4 ovarian) of 90.2% and a growth (SK-OV-3 ovarian) of 91%. It also gave a growth (IGROV1 ovarian) of 93.4%, a growth (OVCAR-3 ovarian) of 93.5% and a growth (HS 578T breast) of 105%. It also gave a growth (NCI/ADR-RES ovarian) of 95.5%.
CC(C)N(CCOC(=O)Nc1ccccc1Cl)C(C)C gave a growth (SR leukemia) of 89.7%, a growth (RPMI-8226 leukemia) of 96% and a growth (OVCAR-8 ovarian) of 99.7%. The growth (OVCAR-5 ovarian) was 111%, the growth (OVCAR-4 ovarian) was 119% and the growth (SK-OV-3 ovarian) was 102%. The growth (IGROV1 ovarian) was 107%, the growth (OVCAR-3 ovarian) was 112% and the growth (HS 578T breast) was 95.8%. The growth (NCI/ADR-RES ovarian) was 105%.
For CCNCCNc1cc(-c2ccc(Cl)cc2)c(C#N)c2nc3ccccc3n12, the growth (SR leukemia) was -35.6% (active), the growth (RPMI-8226 leukemia) was -19.4% (active) and the growth (OVCAR-8 ovarian) was 10.7%. For the same compound, the growth (OVCAR-5 ovarian) was 4.7% (active), the growth (OVCAR-4 ovarian) was -9.51% (active) and the growth (SK-OV-3 ovarian) was 31.5%. The growth (IGROV1 ovarian) was 22.4%, the growth (OVCAR-3 ovarian) was -78.2% (active) and the growth (HS 578T breast) was -36% (active). For the same compound, the growth (NCI/ADR-RES ovarian) was 22.6%.
Work on CCOC(=O)c1ccc(-c2ccc3cc(OC)ccc3c2)nc1C yielded a growth (SR leukemia) of 78.3%, a growth (RPMI-8226 leukemia) of 105% and a growth (OVCAR-8 ovarian) of 107%. The growth (OVCAR-5 ovarian) was 95.4%, the growth (OVCAR-4 ovarian) was 112% and the growth (SK-OV-3 ovarian) was 98.6%. The growth (IGROV1 ovarian) was 102%, the growth (OVCAR-3 ovarian) was 106% and the growth (HS 578T breast) was 120%. For the same compound, the growth (NCI/ADR-RES ovarian) was 108%.
Work on Cc1nc(Nc2ccc(S(=O)(=O)Nc3cc(C)on3)cc2)c2ccccc2n1 yielded a growth (SR leukemia) of 111%, a growth (RPMI-8226 leukemia) of 111% and a growth (OVCAR-8 ovarian) of 104%. It also gave a growth (OVCAR-5 ovarian) of 101%, a growth (OVCAR-4 ovarian) of 105% and a growth (SK-OV-3 ovarian) of 93%. It also gave a growth (IGROV1 ovarian) of 96.9%, a growth (OVCAR-3 ovarian) of 103% and a growth (HS 578T breast) of 108%. For the same compound, the growth (NCI/ADR-RES ovarian) was 107%.
In the case of COc1ccc(C(=O)/C=C/c2cc3c(c(OC)c2)OCC(=O)N3)cc1, the growth (SR leukemia) is reported as 20.4%, the growth (RPMI-8226 leukemia) is reported as 5.42% (active) and the growth (OVCAR-8 ovarian) is reported as 44.8%. For the same compound, the growth (OVCAR-5 ovarian) was 45.7%, the growth (OVCAR-4 ovarian) was 53.7% and the growth (SK-OV-3 ovarian) was 103%. For the same compound, the growth (IGROV1 ovarian) was 80%, the growth (OVCAR-3 ovarian) was 2.27% (active) and the growth (HS 578T breast) was 42.3%. The growth (NCI/ADR-RES ovarian) was 36.7%.
For C=C(Cl)COC(=O)C(C)(C)O, the growth (SR leukemia) was 91.2%, the growth (RPMI-8226 leukemia) was 99.5% and the growth (OVCAR-8 ovarian) was 98.7%. For the same compound, the growth (OVCAR-5 ovarian) was 102%, the growth (OVCAR-4 ovarian) was 93.3% and the growth (SK-OV-3 ovarian) was 97.2%. For the same compound, the growth (IGROV1 ovarian) was 109%, the growth (OVCAR-3 ovarian) was 109% and the growth (HS 578T breast) was 110%. The growth (NCI/ADR-RES ovarian) was 95.2%.
O=C1c2ccccc2C(=O)c2cc(Cn3cc[n+](Cc4ccc5ccccc5c4)c3)ccc21 was tested, and the growth (SR leukemia) was 73.7%, the growth (RPMI-8226 leukemia) was 17.2% and the growth (OVCAR-8 ovarian) was 89.5%. For the same compound, the growth (OVCAR-5 ovarian) was 84.6%, the growth (OVCAR-4 ovarian) was 58.7% and the growth (SK-OV-3 ovarian) was 105%. For the same compound, the growth (IGROV1 ovarian) was 29.6%, the growth (OVCAR-3 ovarian) was 40.8% and the growth (HS 578T breast) was 92.6%. The growth (NCI/ADR-RES ovarian) was 104%.
Compound CCOC(=O)Cc1csc2nc(-c3ccccc3)nn12 has a growth (SR leukemia) of 98.8%, a growth (RPMI-8226 leukemia) of 113% and a growth (OVCAR-8 ovarian) of 98.3%. The growth (OVCAR-5 ovarian) was 92.9%, the growth (OVCAR-4 ovarian) was 105% and the growth (SK-OV-3 ovarian) was 115%. For the same compound, the growth (IGROV1 ovarian) was 104%, the growth (OVCAR-3 ovarian) was 117% and the growth (HS 578T breast) was 103%. The growth (NCI/ADR-RES ovarian) was 104%.
Clc1ccc(-c2cn(-c3ccccc3)c(-c3ccccc3)n2)cc1 was tested, and the growth (SR leukemia) was -19.6% (active), the growth (RPMI-8226 leukemia) was -54.6% (active) and the growth (OVCAR-8 ovarian) was 90.7%. It also gave a growth (OVCAR-5 ovarian) of 90%, a growth (OVCAR-4 ovarian) of 88.1% and a growth (SK-OV-3 ovarian) of 102%. The growth (IGROV1 ovarian) was 48%, the growth (OVCAR-3 ovarian) was 80% and the growth (HS 578T breast) was 102%. It also gave a growth (NCI/ADR-RES ovarian) of 93.4%.
COc1cccc(CCC2CCCN(c3cc(C)nc(N)n3)C2)c1 (stereo not given) gave a growth (SR leukemia) of 26.7%, a growth (RPMI-8226 leukemia) of 18.4% and a growth (OVCAR-8 ovarian) of 24.4%. The growth (OVCAR-5 ovarian) was 33.9%, the growth (OVCAR-4 ovarian) was 52.2% and the growth (SK-OV-3 ovarian) was 40.5%. For the same compound, the growth (IGROV1 ovarian) was 31.3%, the growth (OVCAR-3 ovarian) was 11.4% and the growth (HS 578T breast) was 56.8%. For the same compound, the growth (NCI/ADR-RES ovarian) was 6.21% (active).
